This passage reports outcome results from PubChem BioAssay (Tox21).

Calls of active or inactive are those of the source. Calls follow the shape of the full dose curve.

Chain of Thyrotropin-releasing hormone receptor (Homo sapiens) (P34981 whole entry, looked up): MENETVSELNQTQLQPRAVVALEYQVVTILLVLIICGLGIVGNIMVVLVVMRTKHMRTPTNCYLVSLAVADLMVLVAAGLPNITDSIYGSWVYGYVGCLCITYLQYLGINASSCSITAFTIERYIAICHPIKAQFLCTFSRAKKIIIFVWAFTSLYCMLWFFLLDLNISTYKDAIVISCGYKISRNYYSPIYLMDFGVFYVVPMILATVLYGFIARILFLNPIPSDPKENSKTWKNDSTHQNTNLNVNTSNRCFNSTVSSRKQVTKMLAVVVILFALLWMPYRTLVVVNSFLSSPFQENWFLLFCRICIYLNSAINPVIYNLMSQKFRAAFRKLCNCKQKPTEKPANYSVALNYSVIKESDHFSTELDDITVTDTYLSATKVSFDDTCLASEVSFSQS

This assay deals with Thyrotropin-releasing hormone receptor (Homo sapiens) (UniProt P34981). Put plainly: qHTS assay to identify small molecule agonists of the thyrotropin-releasing hormone receptor (TRHR) signaling pathway (AID 1346891). The note with it: TRHR-HEK293 calcium fluorescence, agonist mode; series mostly up to 57.6 µM. The method in brief:
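HEK293 cells expressing TRHR plated 18 h at 37 C/5% CO2, calcium dye-loaded 2 h at 37 C, then compound added (agonist mode); kinetic calcium fluorescence read 3 min at 1 s intervals; 15 concentrations in triplicate.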
Turning to `CCN(CC)C(=O)/C(C#N)=C/c1cc(O)c(O)c([N+](=O)[O-])c1`, the result was inactive.
As for `C[C@@H]1C[C@H]2[C@@H]3CCC4=CC(=O)C=C[C@]4(C)[C@@]3(F)[C@@H](O)C[C@]2(C)[C@@]1(O)C(=O)COP(=O)(O)O`, the result was inactive.
Next, `O=C(O)CN1C(=O)c2cccc3cccc(c23)C1=O`: “inactive”; `CCOC(=O)c1c(N)sc2c1CCN(Cc1ccccc1)C2`: “inactive”.
As for `CC(=O)OCC(C)C`, the entry is “inactive”; as for `O=S(=O)(O)CO`, “inactive”; as for `CCCCCCCCCCCSCC(=O)O`, “inactive”.
Consider `CC(C)C(O)C(C)(C)CO` (centres undefined), for which the outcome was inactive.
`Nc1nc(-c2ccc([N+](=O)[O-])cc2)cs1`: the result was inactive.
As for `CC(CCc1ccc(O)cc1)NCCc1ccc(O)c(O)c1` (centres undefined), the entry is “inactive”.
Consider `COc1cc(NC(C)CCCN)c2ncccc2c1` (centres undefined), for which the outcome was inactive.
Turning to `CC(C)OC(=O)c1ccccc1C(=O)OC(C)C`, the result was inactive.
For `Cc1ccccc1S(N)(=O)=O`, the result was inactive.
Regarding `COc1cc(S(=O)(=O)Nc2ccccc2)c(OC)cc1N`, the result was inactive.
As for `O=C1NC(=O)c2cccc3cccc1c23`, the entry is “inactive”; as for `NC(=O)c1ccccc1[N+](=O)[O-]`, “inactive”.
As for `COc1cc(NCc2ccc3nc(N)nc(N)c3c2C)cc(OC)c1OC`, the entry is “inactive”; as for `O=C1OC(=O)c2c(Br)c(Br)c(Br)c(Br)c21`, “inactive”; as for `CCCCCC`, “inactive”.
As for `CC[C@H]1OC(=O)[C@H](C)[C@@H](O[C@H]2C[C@@](C)(OC)[C@@H](O)[C@H](C)O2)[C@H](C)[C@@H](O[C@@H]2O[C@H](C)C[C@H](N(C)C)[C@H]2O)[C@](C)(O)C[C@@H](C)CN(C)[C@H](C)[C@@H](O)[C@]1(C)O`, the entry is “inactive”; as for `Cc1ccc(Nc2c(F)cccc2Cl)c(CC(=O)O)c1`, “inactive”.
As for `c1ccc(CCCc2ccncc2)cc1`, the result was inactive.
Consider `COC(=O)C1=C(C)NC(C)=C(C(=O)OC(C)(C)CN(C)CCC(c2ccccc2)c2ccccc2)C1c1cccc([N+](=O)[O-])c1` (centres undefined), for which the result was inactive.
With `O=c1[nH]c2cc(C(F)(F)F)c(N3CCOCC3)cc2n(CP(=O)(O)O)c1=O`, the outcome was inactive.
As for `Cc1ccc2c(c1)CCCN2`, the entry is “inactive”; as for `COc1ccc(N)c([N+](=O)[O-])c1`, “inactive”; as for `C1CCCCC1`, “inactive”.
`C1=CCC2CC=CC2C1` (centres undefined): the result was inactive.
Next, `CC(CN(CCN(CC(C)OCCO)CC(C)OCCO)CC(C)OCCO)OCCO` (centres undefined): “inactive”.
